Assay results: PubChem BioAssay (NCATS)
Values joined by “and” are separate entries in the source; they are usually repeats but may differ in a detail not shown here. Equal values may be shown once. Results filed as inconclusive are left out. Where a call stands in place of a potency, no number is given. Unmarked numbers belong to inactive results. Active and inactive are the calls of the source. Calls follow the shape of the dose curve; as a rule, active = well fitted curve in the direction sought with a large enough effect; inconclusive = small, poorly fitted or top-dose-only effect, or another doubt; inactive = no such curve, though single readings can be large; an effect the other way counts as inactive or inconclusive.

Key:
[1] = biological target: Cellular tumor antigen p53 (Homo sapiens) (UniProt P04637); assay: Primary qHTS for small molecule compounds that upregulate eGFP-tagged delta133p53alpha (in N-terminal) cells. (AID 2060322); settings: NCI-H358 eGFP-delta133p53alpha fluorescence, 24 h; activation: active compounds read high; also: nearly all actives have a fitted effect of over 75% in size; also: potency is read from the fitted curve at half-maximal effect; as to activation: series mostly up to about 56 µM
Sequence of Cellular tumor antigen p53 (Homo sapiens) (P04637 whole entry, looked up): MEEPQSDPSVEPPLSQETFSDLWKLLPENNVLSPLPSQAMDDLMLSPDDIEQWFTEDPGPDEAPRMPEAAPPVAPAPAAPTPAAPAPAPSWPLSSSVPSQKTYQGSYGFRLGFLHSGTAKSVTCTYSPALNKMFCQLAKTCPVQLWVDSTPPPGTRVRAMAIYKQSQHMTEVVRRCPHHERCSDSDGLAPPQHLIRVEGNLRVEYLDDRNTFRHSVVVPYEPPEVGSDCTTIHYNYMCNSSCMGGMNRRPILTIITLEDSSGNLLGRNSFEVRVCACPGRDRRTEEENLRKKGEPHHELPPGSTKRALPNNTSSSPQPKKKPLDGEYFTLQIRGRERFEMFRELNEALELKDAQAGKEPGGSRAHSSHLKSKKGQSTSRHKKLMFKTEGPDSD
Method in brief: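 NCI-H358 cells pre-induced 24 h with 10 ng/ml doxycycline to express N-terminal eGFP-delta133p53alpha, then dosed 24 h at 37C without doxycycline; fixed, Hoechst-stained, GFP intensity by laser scanning cytometry, normalized to DMSO (0%) and 57.5 uM 5-azacytidine (100%).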

[2] = biological target: Aldehyde dehydrogenase, mitochondrial (Homo sapiens) (UniProt P05091); assay: qHTS for Inhibitors of the Aldehyde Dehydrogenase Family (ALDH2) Primary screen (AID 2061308); also: nearly all actives have a fitted effect of over 55% in size
[3] = biological target: Retinaldehyde dehydrogenase 3 (Homo sapiens) (UniProt P47895); assay: qHTS for Inhibitors of the Aldehyde Dehydrogenase Family (ALDH1A3) Validation screen (AID 2061312); also: nearly all actives have a fitted effect of over 45% in size
[4] = biological target: Retinaldehyde dehydrogenase 3 (Homo sapiens) (UniProt P47895); assay: qHTS for Inhibitors of the Aldehyde Dehydrogenase Family (ALDH1A3) Primary screen (AID 2061315)
[5] = BET inhibitor-based combinations targeting novel dependencies in MECOM-rearranged (r) AML: SET-2 cell line (AID 2202231); settings: SET-2 AML cells viability, CellTiter-Glo luminescence, 48 h; viability: active compounds read low, concentration not given here; also: nearly all actives have a fitted effect of over 35% in size; also: potency is read from the fitted curve at half-maximal effect
Method in brief: (§1)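 A 48 hr incubation preceded viability reading by CellTiter-Glo, with 15 min room-temperature development. Dose series had 11 points; normalization used DMSO and empty wells; AUC was computed and mean-centered per line as Z-AUC.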

[6] = BET inhibitor-based combinations targeting novel dependencies in MECOM-rearranged (r) AML: OCI-AML3 cell line (AID 2202232); settings: Potency: OCI-AML3 viability; also: nearly all actives have a fitted effect of over 35% in size; also: potency is read from the fitted curve at half-maximal effect
Method in brief: as §1

[7] = BET inhibitor-based combinations targeting novel dependencies in MECOM-rearranged (r) AML: MV-4-11 cell line (AID 2202233); also: nearly all actives have a fitted effect of over 45% in size; also: potency is read from the fitted curve at half-maximal effect
Method in brief: (§2)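 Each compound is tested in an 11-point concentration series against 500 seeded cells/well for 48 hr. The luminescent viability signal is normalized to DMSO and blank wells, then reduced to AUC and a cell-line-centred Z-AUC.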

[8] = BET inhibitor-based combinations targeting novel dependencies in MECOM-rearranged (r) AML: HNT-34 cell line (AID 2202234); also: nearly all actives have a fitted effect of over 35% in size; also: potency is read from the fitted curve at half-maximal effect
Method in brief: as §2

[9] = BET inhibitor-based combinations targeting novel dependencies in MECOM-rearranged (r) AML: UCSD-AML1 cell line (AID 2202235); also: nearly all actives have a fitted effect of over 40% in size; also: potency is read from the fitted curve at half-maximal effect
Method in brief: as §2

[10] = BET inhibitor-based combinations targeting novel dependencies in MECOM-rearranged (r) AML: AML-191 cell line (AID 2202236; also: nearly all actives have a fitted effect of over 35% in size; also: potency is read from the fitted curve at half-maximal effect)
Method in brief: as §1

[11] = BET inhibitor-based combinations targeting novel dependencies in MECOM-rearranged (r) AML: AML-194 cell line (AID 2202237; also: nearly all actives have a fitted effect of over 40% in size; also: potency is read from the fitted curve at half-maximal effect)
Method in brief: as §1

SMILES	activation [1]	Potency [2]	Potency [3]	Potency [4]	Potency [5]	Potency [6]	Potency [7]	Potency [8]	Potency [9]	Potency [10]	Potency [1]	Potency [11]	viability [5] [%]
CC(C)CNc1ccnc(NCc2csc(-c3ccccc3)n2)n1	18.4% and 19.6%	inactive	inactive	inactive	11.8 µM (active)	8.33 µM (active)	8.33 µM (active)	5.9 µM (active)	5.25 µM (active)	16.6 µM (active)	–	–	–
Nc1ncnc2c1c(-c1cnc3[nH]ccc3c1)nn2C1CCCC1	–	inactive	inactive	inactive	3.72 µM (active)	4.17 µM (active)	1.66 µM (active)	0.417 µM (active)	0.372 µM (active)	2.95 µM (active)	26.9 µM (active)	1.86 µM (active)	–
CC[C@@H](C)Nc1cc(C(=O)NC2CC3CCC(C2)N3c2ccc(C(=O)C3CC3)cn2)c(C)cc1C(N)=O (some centres not stated)	-11%	inactive	inactive	inactive	0.132 µM (active)	0.166 µM (active)	0.0661 µM (active)	0.148 µM (active)	0.263 µM (active)	0.209 µM (active)	–	0.118 µM (active)	–
CNC1CCC(N(Cc2cccc(-c3ccncc3)c2)C(=O)c2sc3c(F)ccc(F)c3c2Cl)CC1 (configuration not stated)	21.5%	inactive	inactive	inactive	26.3 µM (active)	16.6 µM (active)	16.6 µM (active)	20.9 µM (active)	–	20.9 µM (active)	–	23.5 µM (active)	–
NS(=O)(=O)OC[C@@H]1C[C@@H](n2ccc3c(N[C@H]4CCc5ccccc54)ncnc32)C[C@@H]1O	-7.64% and -2.39%	inactive	inactive	inactive	0.525 µM (active)	0.372 µM (active)	0.209 µM (active)	0.372 µM (active)	0.59 µM (active)	0.934 µM (active)	–	0.934 µM (active)	–
C#CC[C@H](c1nc2cc(Cl)ccc2c(=O)n1Nc1ccccc1)N(CCCN)C(=O)c1cccc(Cl)c1F	–	inactive	inactive	inactive	10.5 µM (active)	0.59 µM (active)	1.05 µM (active)	0.372 µM (active)	1.05 µM (active)	3.32 µM (active)	4.78 µM (active)	3.32 µM (active)	–
COc1nc(C)cnc1NS(=O)(=O)c1cccnc1-c1ccc(-c2nnco2)cc1	13.1% and 3.34%	inactive	inactive	inactive	–	inactive	inactive	inactive	inactive	inactive	–	inactive	115
CCc1cccc2c3c([nH]c12)[C@@](CC)(CC(=O)O)OCC3	-4.77%	inactive	inactive	inactive	–	inactive	inactive	inactive	–	inactive	–	inactive	112
CCC(C)(Oc1ccc(C2(c3ccc(OC(C)(CC)C(=O)O)cc3)CCCCC2)cc1)C(=O)O (configuration not stated)	-25.7% and 13.4%	inactive	inactive	inactive	–	inactive	inactive	inactive	inactive	inactive	–	inactive	114
NCC1CCN(c2nccc(-c3ccc4ccccc4c3)n2)CC1	–	inactive	inactive	inactive	16.6 µM (active)	4.68 µM (active)	4.17 µM (active)	8.33 µM (active)	2.95 µM (active)	2.63 µM (active)	23.9 µM (active)	–	–
Cc1c(-c2ccnn2C)cc(C(=O)NCc2ccc(S(C)(=O)=O)cn2)c(=O)n1-c1cccc(C(F)(F)F)c1	-2.86% and -5.25%	inactive	inactive	inactive	–	inactive	inactive	inactive	inactive	inactive	–	inactive	103
C[C@H]1CN(C[C@H](Cc2ccccc2)C(=O)NCC(=O)O)CC[C@@]1(C)c1cccc(O)c1	7.64%	inactive	inactive	inactive	–	inactive	inactive	inactive	inactive	inactive	–	inactive	120
Cc1noc2c1-c1ccccc1C(c1ccc(Cl)cc1)=N[C@H]2CC(N)=O	32.4%	inactive	inactive	inactive	2.35 µM (active)	1.32 µM (active)	0.525 µM (active)	1.48 µM (active)	–	–	–	–	–
Clc1cccc(-n2nnnc2NCc2ccccc2Oc2ccccn2)c1Cl	-7.52% and 10.5%	inactive	inactive	inactive	–	inactive	inactive	inactive	inactive	inactive	–	inactive	103
